# Laboratory results taken from PubChem BioAssay (NCI).
# This is part of a sample that, as a whole, favours compounds with a hit. Of some 83,000 tested, about 20% had one in any assay.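 Percent growth is the endpoint: 0 to 100 indicates growth inhibition (40 means 60% inhibition), 0 means no net growth, and negative values indicate cell death.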 Values without a mark were called inactive. Activity calls are given as the source filed them. Rule for the calls: active = growth percent below 10; inactive = the rest.
# Tests used:
# Assay in all cases: NCI-60 one-dose screen, 48 h (100 = growth as untreated, 0 = no growth, -100 = all killed)
# Conditions in all cases: 10 µM unless noted
# NCI-H23 lung = test system: NCI-H23 lung
# NCI-H226 lung = test system: NCI-H226 lung
# NCI-H322M lung = test system: NCI-H322M lung
# HOP-62 NSCLC = test system: HOP-62 NSCLC
# NCI-H460 lung = test system: NCI-H460 lung
# HOP-92 NSCLC = test system: HOP-92 NSCLC
# NCI-H522 lung = test system: NCI-H522 lung
# A549/ATCC NSCLC = test system: A549/ATCC NSCLC
# 786-0 renal = test system: 786-0 renal
# COLO 205 colon = test system: COLO 205 colon
# DU-145 prostate = test system: DU-145 prostate
# K-562 leukemia = test system: K-562 leukemia
# MALME-3M melanoma = test system: MALME-3M melanoma
# MDA-MB-231 breast = test system: MDA-MB-231 breast
# RXF 393 renal = test system: RXF 393 renal
# SF-268 CNS = test system: SF-268 CNS
# SF-295 CNS = test system: SF-295 CNS
# SF-539 CNS = test system: SF-539 CNS
# UACC-257 melanoma = test system: UACC-257 melanoma
# M14 melanoma = test system: M14 melanoma
SMILES,growth (NCI-H23 lung) [%],growth (NCI-H226 lung) [%],growth (NCI-H322M lung) [%],growth (HOP-62 NSCLC),growth (NCI-H460 lung) [%],growth (HOP-92 NSCLC),growth (NCI-H522 lung),growth (A549/ATCC NSCLC) [%],growth (786-0 renal),growth (COLO 205 colon),growth (DU-145 prostate) [%],growth (K-562 leukemia),growth (MALME-3M melanoma),growth (MDA-MB-231 breast) [%],growth (RXF 393 renal),growth (SF-268 CNS) [%],growth (SF-295 CNS) [%],growth (SF-539 CNS),growth (UACC-257 melanoma) [%],growth (M14 melanoma) [%]
COc1cc(C=O)ccc1OC1OC(COC(C)=O)C(OC(C)=O)C(OC(C)=O)C1OC(C)=O (stereo unspecified),102,93.8,120,94%,104,88.7%,104%,94.8,105%,98.7%,107,116%,102%,101,103%,99.2,102,96.7%,101,–
C=C1C(=O)O[C@H]2[C@H]1CC/C(COC(=O)NCCc1c[nH]c3ccc(OC)cc13)=C\CC[C@@]1(C)O[C@@H]21,73.9,51,87.2,83.4%,69.4,-8.74% (active),-74.2% (active),64.2,-35.4% (active),-47.2% (active),10.6,3.56% (active),-37.2% (active),39.1,-81.7% (active),60.1,86.2,-24.7% (active),30.6,–
O=C(Nc1cccc(C(=O)N2CCc3ccc(Cl)cc32)c1)c1ccco1,62.4,60.2,65.2,42.4%,15.8,74.1%,17.8%,38.3,40.5%,27.5%,67.8,13.9%,40.9%,44.9,39.9%,55.9,30.8,26.8%,52.2,–
CC1(C)CC[C@]2(C(=O)O)CC[C@]3(C)C(=CC[C@@H]4[C@@]5(C)Cc6c([nH]c7ccccc67)C(C)(C)[C@@H]5CC[C@]43C)[C@@H]2C1,32.8,48.9,27.3,28.2%,16.7,60.3%,31.5%,17.8,37.7%,-15.5% (active),49.5,28.8%,115%,65.5,67.2%,54,36.7,36.2%,88.5,76.4
O=C(c1ccccc1)N1N=C(c2ccc(-n3ccc(C(F)(F)F)n3)c(F)c2)CC1c1ccc[nH]1 (stereo unspecified),104,108,98.7,122%,102,141%,89.9%,99.9,97.1%,116%,111,96.5%,101%,99.5,112%,104,105,109%,95.6,107
COC(=O)CNC(=O)[C@]12CCC(C)(C)C[C@H]1C1=CC[C@@H]3[C@@]4(C)Cc5c([nH]c6ccccc56)C(C)(C)[C@@H]4CC[C@@]3(C)[C@]1(C)CC2,92.9,83.5,91.6,87.8%,87.7,101%,80.5%,50.4,91.6%,87%,97.6,59.3%,92.2%,93.9,94.2%,84.4,84.7,102%,78.8,–
COC(=O)/C=C1\S/C(=N\NC(=O)c2cc3ccc2/C=C\c2ccc(cc2)/C=C\3)N(c2ccccc2)C1=O,40.4,73.8,68.5,3% (active),60.7,75.3%,41.5%,69.1,-0.285% (active),47.7%,50.9,27%,78.8%,32.5,5.34% (active),72.5,62.6,-22.5% (active),69.2,53.1
Cn1nc(CC#N)c2c(=N)n(N)cnc21,104,108,118,101%,102,98.8%,110%,113,123%,105%,106,103%,118%,96.7,112%,101,95,108%,111,110
